Assay results from publication PMC4552634, “A New Set of Chemical Starting Points with Plasmodium falciparum Transmission-Blocking Potential for Antimalarial Drug Discovery” (PLoS ONE, 2015).
Out of some 13,000 compounds screened, about 3,200 (25%) showed an effect of 50% or more. This is one part of the list.

What follows are compounds tested on P. falciparum stage V gametocytes. Settings: 48 h, 5 µM; inhibitor.
Parameters: BacTiter-Glo ATP luminescence viability of purified stage V gametocytes in 384-well plates, per cent inhibition versus DMSO

Row | SMILES | % Inhibition [%]
1 | OC(CNCc1ccccc1OCc1ccccc1)c1cccc(C(F)(F)F)c1 (stereo not drawn) [TCMDC-140299] | 10.62
2 | CCN(CC)CCN(Cc1ccc(-c2ccc(C(F)(F)F)cc2)cc1)C(=O)Cn1c(CCc2cccc(F)c2F)cc(=O)c(C)c1C [TCMDC-141148] | 40.01
3 | O=C(Nc1cccc(CN2CCCN(Cc3ccc(O)cc3)CC2)c1)c1cc2ccccc2o1 [TCMDC-141859] | 49.98
4 | Cc1ccccc1Cn1c(CN2CCC(C(=O)NC3CC3)CC2)cc2ccccc21 [TCMDC-134259] | 50.21
5 | CN(C)c1ccc(-c2ccc(C(=O)NC3CCN(Cc4ccccc4)CC3)s2)cc1 [TCMDC-134367] | 44.5
6 | Cc1cccc2[nH]c(-c3cccc(-c4ccc(NC(=O)c5ccoc5)cc4)c3)nc12 [TCMDC-136847] | 83.68
7 | CC(C)n1ncc2c3c(N)nc(N)nc3ccc21 [TCMDC-137866] | 12.93
8 | NS(=O)(=O)c1cncc(-c2ccc3nccc(-c4cn[nH]c4)c3n2)c1 [TCMDC-134293] | 66.05
9 | CC1CCN(Cc2cccc(C(=O)NCc3ccc(F)c(-c4cccc(CN5CCN[C@@H](C)C5)c4)c3)c2)CC1 [TCMDC-136206] | 100.7
10 | CC(=O)c1cc(N2CCCC2)ccc1N [TCMDC-125017] | -63.54
11 | CCOC(=O)N[C@@H]1CN[C@@H](C#Cc2cc3c(Nc4ccc(OCc5cccc(F)c5)c(Cl)c4)ncnc3s2)C1 [TCMDC-135402] | -37.93
12 | COc1cc2nc(N(C)CC3COc4ccccc4O3)nc(N)c2cc1OC.Cl (stereo not drawn) [TCMDC-131889] | -22.31
13 | Cc1cc(N[C@@H](CC(C)C)C(=O)NCCCOC(C)C)nc(NCCc2ccc(F)cc2)n1 [TCMDC-134868] | 54.17
14 | NC1CCN(Cc2ccc(-c3ccc(-c4nc5ccccc5[nH]4)cc3)cc2)C1.O=C(O)C(F)(F)F (stereo not drawn) [TCMDC-133868] | 102.2
15 | CCCc1cc(NC2CCN(C)CC2)nc(Nc2cccc(OC)c2)n1 [TCMDC-134001] | 21.8
16 | O=c1cc(NCCCN(Cc2ccccc2)Cc2ccccc2)[nH]c2ccccc12 [TCMDC-139368] | -49.11
17 | O=C1COc2ccc3ccccc3c21 [TCMDC-123508] | 4.476
18 | COc1ccc2nccc([C@@H](O)CN3CCC(NCCOc4ccncc4)CC3)c2c1 [TCMDC-140574] | 11.37
19 | COc1ccc(Cc2c(C)nc3nc(N)nc(N)c3c2C)cc1 [TCMDC-137660] | 3.866
20 | COc1ccc(S(=O)(=O)Nc2cc(Br)cc3c2OCCC3)cc1N1CCN(C(=O)C(Cl)(Cl)Cl)CC1 [TCMDC-139661] | -19.32
21 | COc1ccc2nccc([C@@H](O)CN3CCC(NCc4cc5cccc(OCc6ccccc6)c5[nH]4)CC3)c2c1 [TCMDC-141117] | 10.73
22 | COc1cc(NC(=O)N2CCc3cc(OC)c(OCCN4CCCCC4)cc32)cc(C(F)(F)F)c1 [TCMDC-140782] | 9.489
23 | Cc1cccc2nc(-c3ccc(-c4cccc(CN5CCN(CC6CCCN(C)C6)CC5)c4)s3)[nH]c12.O=C(O)C(F)(F)F (stereo not drawn) [TCMDC-133909] | 55.65

Row | SMILES | % Inhibition [%]
24 | COc1ccc(NC(=O)c2cccc(Br)c2)cc1N1CCN(CCCCCCCN2CCN(c3cc(NC(=O)c4cccc(Br)c4)ccc3OC)CC2)CC1 [TCMDC-139020] | 104.8
25 | CS(=O)(=O)c1ccc(CNCc2ccc(-c3ccc(-c4nc5cc(C(F)(F)F)ccc5[nH]4)s3)cc2)cc1.O=C(O)C(F)(F)F [TCMDC-132906] | -5.935
26 | O=C(c1ccccc1N=Nc1c(-c2ccccc2)[nH]n(-c2ccccc2)c1=O)N1CCOCC1 [TCMDC-125746] | -15.29
27 | CN1CCCN(Cc2ccc(-c3cccc(NC(=O)c4ccc(Cl)cc4)c3)cc2)CC1 [TCMDC-132628] | 20.29
28 | O=C(COc1ccc(C(=O)c2ccccc2)cc1)Nc1nccs1 [TCMDC-124432] | -13.79
29 | COc1ccccc1-c1[nH]c2ccccc2c1CN1CCC(c2c(C)cccc2C)CC1 [TCMDC-141628] | 83.13
30 | CS(=O)(=O)c1ccc2nc(-c3cc(-c4ccc(OCCN5CCOCC5)cc4)cnc3N)[nH]c2c1 [TCMDC-133720] | 8.028
31 | COc1ccc(C2CC(c3cccs3)=NN2C(=O)CNc2ccccc2F)cc1OC (stereo not drawn) [TCMDC-123552] | -9.982
32 | CCn1cc(CN2CCCC(C(=O)Nc3ccc(-c4nc5ccccc5[nH]4)cc3)C2)c(C)n1 (stereo not drawn) [TCMDC-124673] | -63.8
33 | Cc1c[nH]c2cc(/C=C/C(=O)NC3CCC(CCN4CCc5ccc(C#N)cc5CC4)CC3)ccc12 (stereo not drawn) [TCMDC-139663] | 21.27
34 | Cc1cccc(CNc2nc(C)cc(N[C@@H](Cc3ccccc3)C(=O)NCCc3ccccc3)n2)c1 [TCMDC-134889] | -24.79
35 | COc1cc2nc(NCCn3nc(C)cc3C)nc(NCCc3ccccc3)c2cc1OC [TCMDC-135473] | 52.48
36 | CN(c1ccccc1)S(=O)(=O)c1cccc(NC(=O)c2ccc(-n3ccnc3)c([N+](=O)[O-])c2)c1 [TCMDC-125320] | 19.17
37 | CC(Cc1ccc(OCCCCOc2ccccc2)cc1)NCCC1CCCN1C (stereo not drawn) [TCMDC-140017] | 116.2
38 | Cc1ccccc1C1CCN(C2CCC(NC(=O)c3ccc4c(c3)-c3nocc3C(C)O4)CC2)CC1 (stereo not drawn) [TCMDC-134101] | -36.23
39 | COc1cccc(OC2CCN(C(=O)c3cc(C(C)(C)C)nn3Cc3ccccc3)CC2)c1 [TCMDC-134143] | -6.866
40 | COc1ccc2nccc(N(C)CC3(O)CCN(CC(O)c4ccc5c(c4)NC(=O)CS5)CC3)c2n1 (stereo not drawn) [TCMDC-141471] | 38.6
41 | CC(Sc1n[nH]c(-c2cccs2)n1)C(=O)c1c[nH]c2ccccc12 (stereo not drawn) [TCMDC-125010] | 53.42
42 | Cc1cc(C)c(NC(=O)N[C@H]2CCN(CCCCCNC(=O)/C=C/c3ccc(Cl)c(Cl)c3)C2)c(C)c1 [TCMDC-139513] | 86.25
43 | Oc1ccc2ccccc2c1C=NNc1nc(Nc2ccccc2)nc(N2CCOCC2)n1 [TCMDC-123839] | -12.77
44 | COC(=O)c1cccc(CNCc2cccc(-c3ccc(-c4nc5cc(C(F)(F)F)ccc5[nH]4)cc3)c2)c1.O=C(O)C(F)(F)F [TCMDC-132955] | -38.35
45 | CC(C)c1cc2c(ccc3nc(N)nc(N)c32)[nH]1 [TCMDC-137847] | 19.02
46 | COc1ccc(CNCc2cccc(-c3cccc(-c4nc5cccc(C)c5[nH]4)c3)c2)cc1.O=C(O)C(F)(F)F [TCMDC-132732] | -64.2

Row | SMILES | % Inhibition [%]
47 | Cc1ccc(CNC(=O)[C@H](CCCN)Nc2cc(C)nc(NCC3CCCCC3)n2)cc1 [TCMDC-134923] | 95.63
48 | CCc1[nH]nc(C(=O)NC2CCN(CC3(c4ccc(OC)cc4)CCCCC3)CC2)c1C [TCMDC-124840] | 100.4
49 | CC(C)(Oc1ccc(Cl)cc1)C(=O)NCCC1CCN(CCCCCNC(=O)/C=C/c2ccc(Cl)c(Cl)c2)CC1 [TCMDC-140004] | 87.45
50 | CCc1c[nH]c2c(N3CCCS3(=O)=O)cc(C(=O)N[C@@H](Cc3ccccc3)[C@H](O)CNC3CCCCC3)cc12 [TCMDC-135169] | 49.22
51 | Nc1nccc2ccc(-c3ccnc(NCc4cccnc4)n3)cc12 [TCMDC-136735] | -3.627
52 | COc1cc(Nc2nccc(Nc3ccc4c(C)[nH]nc4c3)n2)cc2ccccc12 [TCMDC-138587] | -18.63
53 | O=C(Cn1c(CCc2cccc(F)c2F)nc(=O)c2ccccc21)N(CCN1CCCCC1)Cc1ccc(-c2ccc(C(F)(F)F)cc2)cc1 [TCMDC-141088] | 27.65
54 | Cc1cc(NC(=O)c2ccco2)ccc1OC1CCN(Cc2ccc(F)cc2)C1 (stereo not drawn) [TCMDC-133760] | 22.57
55 | O=C(Nc1cccnc1)c1cc(-c2cc(Cl)ccc2O)n[nH]1 [TCMDC-125322] | -15.69
56 | CC(=O)Nc1ccc(CN2CCC(N(C)c3cc(NC(=O)c4ccc(F)cc4)ccn3)CC2)cc1 [TCMDC-134983] | -11.33
57 | C/C(=C\C(=O)NC1CC1)c1ccccc1OCc1ccccc1 [TCMDC-137859] | -0.1612
58 | COc1cc(C(C)C)nc2ccc(NC(=O)c3ccc(C(=O)Nc4ccc5nc(C(C)C)cc(OC)c5c4)cc3)cc12 [TCMDC-140150] | 33.52
59 | CCCCc1ccccc1NS(=O)(=O)c1ccc(OC)c(N2CCNCC2)c1 [TCMDC-139238] | 19.7
60 | COCCN1CCC(N(Cc2ccc(-c3ccc(C(F)(F)F)cc3)cc2)C(=O)Cn2c(CCc3cccc(F)c3F)cc(=O)c3c2CCC3)CC1 [TCMDC-141266] | 34.4
61 | O=C(N[C@H]1CCN(CCc2ccc(O[C@H]3CCNC3)c(F)c2)C1)c1ccc(Cl)c(Cl)c1 [TCMDC-141067] | 56.15
62 | COCCNCc1cccc(-c2ccc(CN(C(=O)Nc3ccccc3)C3CCN(Cc4ccccc4)CC3)cc2)c1 [TCMDC-140599] | 105.4
63 | COc1c(Br)cc(Br)cc1C(C)=O [TCMDC-123841] | -7.365
64 | COC(=O)c1ccc(OCC(O)CO)cc1O (stereo not drawn) [TCMDC-123463] | 4.056
65 | Cc1ccc(CNC(=O)[C@H](Cc2ccccc2)Nc2ccnc(NCC3CCCCC3)n2)cc1 [TCMDC-134709] | -30.11
66 | COc1cc(C)ccc1N1CCN(CCCCNC(=O)c2ccc(NC(=O)c3ccc(Cl)cc3)cc2)CC1 [TCMDC-138374] | -7.22
67 | COc1ccc2ncc(F)c(CCN3C[C@H](CNCc4cc(C#N)c5c(c4)OCCO5)[C@H](O)C3)c2n1 [TCMDC-136275] | 16.8
68 | COc1ccccc1C1CCN(CCCCNC(=O)c2ccc(/C=C/c3cc(Cl)cc(Cl)c3)cc2)CC1 [TCMDC-138241] | 103.9
69 | CS(=O)(=O)N(c1ccc(F)cc1)c1cc(C(=O)N[C@@H](Cc2ccccc2)[C@H](O)CNCc2cccc(C(F)(F)F)c2)cc(N2CCCC2=O)c1 [TCMDC-138920] | -15.57
